DAX1 inh-1 – DAX1 (NR0B1) inhibitors on StAR promoter, primary screen, cell-based, luminescence, SF-1 (NR5A1), full-length DAX-1; inhibition, % at 6.8 µM; HEK293T StAR-luciferase reporter, SF-1/DAX-1 repression relief; 370,000 tested, 1.1% active;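 active = inhibition above the mean over all tested compounds plus 3 SD, cut at about 3.6% in these data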;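 also: higher inhibition means more luminescence from relief of DAX-1 repression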
hgDAF12 agonist – H. glycines DAF-12 receptor agonists, primary screen, cell-based, luminescence, HEK293, GAL4 fusion, UAS-luciferase; activation, % at 6.8 µM; 370,000 tested, 1.8% active; HEK293 GAL4-hgDAF12 UAS-luciferase reporter, agonist luminescence; normalized to butyrate control; Nuclear hormone receptor DAF-12 (Heterodera glycines), GAL4 fusion;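 active = activation above a cutoff set at the mean of all screened compounds plus 3 SD, cut at about 10% in these data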
ssDAF-12 act – S. stercoralis DAF-12 nuclear receptor activators, primary screen, cell-based, luminescence, HEK293, GRIP1 co-expression, lit1-tk-luc. HEK293 ssDAF-12/GRIP1 lit1-tk-luc reporter; % of 3 µM dafachronic acid response. activation, % at 6.8 µM. 370,000 tested, 1% active;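 active = activation above the mean over all tested compounds plus 3 SD, cut at about 0.9% in these data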
DAX1 inh-2 – DAX1 (NR0B1) inhibitors, primary screen, cell-based, HEK293, Gal4-DAX1, luciferase luminescence | Nuclear receptor subfamily 0 group B member 1 (Homo sapiens), P51843 | HEK293 Gal4-DAX1 luciferase reporter | inhibition, % at 6.75 µM | 340,000 tested, 0.99% active;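 active = inhibition above the mean over all tested compounds plus 3 SD, cut at about 4.2% in these data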;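 also: inhibition shows as a rise in luminescence from relieved DAX1 repression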
Target sequence (P51843 207-470 limits assumed): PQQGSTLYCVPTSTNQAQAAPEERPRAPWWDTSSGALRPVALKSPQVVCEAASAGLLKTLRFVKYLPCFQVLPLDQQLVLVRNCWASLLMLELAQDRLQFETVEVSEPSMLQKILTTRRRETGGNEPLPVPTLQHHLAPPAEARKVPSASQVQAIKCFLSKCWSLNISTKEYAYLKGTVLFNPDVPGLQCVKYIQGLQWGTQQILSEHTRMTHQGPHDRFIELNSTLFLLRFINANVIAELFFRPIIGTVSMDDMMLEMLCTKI
hcDAF-12 act – H. contortus DAF-12 nuclear receptor activators, primary screen, cell-based, luminescence, HEK293, lit1-tk-luc reporter | HEK293 hcDAF-12 lit1-tk-luc reporter; 0% DMSO, 100% Δ7-dafachronic acid | activation, % at 6.8 µM | 370,000 tested, 1.4% active | AID 652067, 2013;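 active = activation above the mean of all tested compounds plus 3 SD, cut at about 5.5% in these data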
Large screens that a line does not name were inactive. Most compounds without a hit are left out; they make up all but 4.1% or so of the library.

COc1cc2c(cc1OC)C13CCN4CC5=CCOC(CC(=O)O)C(C5CC41)C3N2 (configuration not stated)	DAX1 inh-2 5.7
CCCCn1c(O)c(/C=C2/C=CC=N2)c(=O)[nH]c1=O	DAX1 inh-2 5.4
C/C(=N\NC(=S)Nc1ccccc1)c1c(O)n(C)c(=O)n(C)c1=O	hgDAF12 agonist 11
C=CCn1c(O)c(/C=C2/C=CC=N2)c(=O)[nH]c1=O	none
O=c1[nH]c(=O)n(-c2ccc(Br)cc2)c(O)c1C=NCCN1CCCCC1	DAX1 inh-2 6.4
COc1cc2nc(CN3CC=C(c4ccccc4)CC3)[nH]c(=O)c2cc1OC	DAX1 inh-2 6.0
CSC(=Nc1ccccc1)c1c(O)n(C)c(=O)n(C)c1=O	hcDAF-12 act 5.7
COC(=O)C1=C(c2ccc(F)cc2OCc2ccccc2)C[C@@H]2CC[C@H]1N2C(=O)NCc1ccc(Br)cc1	none
COc1cc(C(=O)N2C[C@H]3C[C@@H](C2)c2cccc(=O)n2C3)cc(OC)c1OC	DAX1 inh-2 4.9
CCOC(=O)c1cc2c(cn1)[C@@H](CCO)NC2	none
O=C(NCCN1CCC2(CC1)C(=O)NCN2c1ccccc1)c1ccc(OC(F)(F)F)cc1	none (no result: DAX1 inh-2)
CO[C@H]([C@H](C)/C=C/N(C)C=O)[C@@H](C)C(=O)CC[C@H](C)[C@H](O)[C@H](C)[C@H]1OC(=O)/C=C/C(C)=C/[C@H](O)[C@H](OC)C[C@@H]2C=CC[C@@H](C[C@H](OC)[C@@H](CO)[C@@H](OC)C[C@@H](OC)[C@@H]1C)O2	none (no result: DAX1 inh-1, DAX1 inh-2)
CS(=O)(=O)c1ccc(C2=C(CNC(=O)c3cccnc3)[C@H]3CC[C@@H](C2)N3Cc2ccco2)cc1	none
CCOC(=O)[C@]12Cc3ccccc3[C@H]1N(C)C(=O)c1cc(OC)ccc12	DAX1 inh-1 3.7 (no result: DAX1 inh-2)
CN(C)c1ccc([N+](=O)[O-])c([N+](=O)[O-])c1	DAX1 inh-2 4.4
O=C(Cc1ccccc1F)N1CCN(CC(=O)N2CCCC2)CC1	none
COC1=C(C)C(=O)C2=C(C1=O)C(CO)N1C(C#N)C3CC4C(C1C2N1CCOC41)N3C (configuration not stated)	none
CC(=O)N1c2ccccc2C(c2ccccc2)=NCC1C(=O)NCc1ccccc1 (configuration not stated)	none (no result: DAX1 inh-2)
CCOC(=O)c1c(C)[nH]c(C(=O)C(Cc2ccccc2)N(C)C)c1C (configuration not stated)	none
C1=C(c2c[nH]c3ccccc23)CCN(Cc2ccccc2)C1	none
CC1CCCN(c2ccc(C(=O)N3CCC4(CC3)OCCO4)cc2[N+](=O)[O-])C1 (configuration not stated)	none
CCOc1cc(/C=C2\C(=O)NC(=O)N(C)C2=O)cc([N+](=O)[O-])c1O	DAX1 inh-2 13
CC1CN(CC(=O)c2ccccc2Cl)CC(C)O1 (configuration not stated)	none
Clc1ccc2[nH]c3c(c2c1)CCNC3	ssDAF-12 act 0.9
N#CC1c2ccccc2-n2nncc2CN1C(=O)c1ccc([N+](=O)[O-])o1 (configuration not stated)	none (no result: DAX1 inh-2)
O=c1[nH]c(=O)n(-c2cccc(F)c2)c(O)c1/C=C1\C=Nc2ccccc21	hcDAF-12 act 5.7
COc1ccc(-n2c(-c3ccc(C)cc3)nc3ccccc3c2=O)cc1	none
CC(=NNC(=S)N1CC2CCC(CC2)C1)c1nccs1	hgDAF12 agonist 12
O=c1[nH]c(=S)[nH]c(O)c1/C=N/N1CCOCC1	none
O=C1CCN(C(=O)Cc2ccccc2[N+](=O)[O-])CC1	none
Cc1ccccc1CCC[C@H](CC1CCCCC1)CN(C)C(=O)Oc1ccccc1	none (no result: DAX1 inh-2)
c1ccc2c(c1)-c1cccc3cccc-2c13	DAX1 inh-2 5.3
CC12CCC3C(CCC4CC(=O)OCC43C)C1CCC2O (configuration not stated)	none
O=c1c([N+](=O)[O-])cn(O)cc1[N+](=O)[O-]	DAX1 inh-2 4.4
C/C(=N\NC(=O)c1ccccc1)c1c(O)n(Cc2ccccc2)c(=O)[nH]c1=O	hgDAF12 agonist 11 (no result: DAX1 inh-2)
CCOC(=O)[C@]12Cc3cc(OC)ccc3[C@H]1N(C1CCCCC1)C(=O)c1cc(OC)ccc12	none (no result: DAX1 inh-2)
COc1ccc(-c2nc3ccccc3c(=O)o2)cc1	hcDAF-12 act 5.9
O=C(CN1C(=O)[C@@H](Cc2ccccc2)N=C(c2ccccc2)c2ccccc21)NC1CCCCC1	none (no result: DAX1 inh-2)
O=C(c1ccc(N2CCCCC2)c([N+](=O)[O-])c1)N1CCC2(CC1)OCCO2	DAX1 inh-2 5.1
CC1CCN(CC(=O)c2ccccc2Cl)CC1	hgDAF12 agonist 11
COCCNC(=O)CN1C(=O)CN=C(c2ccccc2)c2ccccc21	DAX1 inh-2 4.5
COc1ccc(NC(=S)NC(NC(=O)CF)C(Cl)(Cl)Cl)c([N+](=O)[O-])c1 (configuration not stated)	none
CCOc1ccc(N2C(=O)NC(=O)/C(=C\c3cc(OC)c(OC)cc3[N+](=O)[O-])C2=O)cc1	none (no result: DAX1 inh-1, hgDAF12 agonist, ssDAF-12 act, hcDAF-12 act)
CSc1nc(Cl)c(Br)c(N2CC2)n1	DAX1 inh-2 4.6
COc1cc(CNCCc2ccc3c(c2)OCO3)cc(OC)c1OC	none
Fc1cccc(F)c1-c1nc(-c2ccc(Cl)cc2)no1	ssDAF-12 act 1.8
Nc1c2c(nc3ccccc13)CCN(Cc1ccccc1)C2	hcDAF-12 act 6.1
CCN(CC)c1ccc(/C=C2\C(=O)NC(=S)N(C)C2=O)o1	DAX1 inh-2 7.5
N#CC1c2ccccc2-n2nncc2CN1C(=O)c1cccnc1 (configuration not stated)	none (no result: DAX1 inh-2)
CN1OC[C@@H]2CN[C@H](c3ccccc3Br)C[C@@H]21	none
CN(C(=O)Oc1ccc(C(C)(C)C)cc1)c1ccccc1	hgDAF12 agonist 11
CCOC(=O)[C@]12Cc3cc(C)ccc3[C@H]1N(C(C)C)C(=O)c1ccccc12	DAX1 inh-1 4.2 (no result: DAX1 inh-2)
Cc1ccccc1NC(=S)NC(NC(=O)CF)C(Cl)(Cl)Cl (configuration not stated)	DAX1 inh-2 5.6
COc1ccc2cc(C(=O)C3CCCN(C4CCOCC4)C3)ccc2c1 (configuration not stated)	DAX1 inh-1 4.4
Nc1c(C(=O)NCCCc2ccccc2)c2nc3ccccc3nc2n1Cc1cccs1	ssDAF-12 act 2.3
O=C(CSc1ccccc1)N1CCC2(CC1)OCCO2	DAX1 inh-1 3.9
Cc1cccc(-n2c(O)c(C=NCCN3CCCCC3)c(=O)[nH]c2=O)c1	none
C=CCc1ccc(OC)cc1	DAX1 inh-2 4.5
